Growth inhibition data for 20 compounds are collected here from PubChem BioAssay (NCI).

A short description of experiment [1]: NCI Yeast Anticancer Drug Screen. Data for the rad50 strain (AID 155).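 Further: 0% = growth of vehicle-only cultures of the same strain.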 Conditions: S. cerevisiae rad50 strain growth inhibition; at 50.0 µM; stronger effect = higher value. An outline of the steps: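 DNA repair mutant yeast, compound exposure, growth read-out; inhibition is taken relative to vehicle.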
A short description of experiment [2]: NCI Yeast Anticancer Drug Screen. Data for the mec2-1 strain (AID 157). Conditions: S. cerevisiae mec2-1 strain, at 50.0 µM, stronger effect = higher value. In short, it runs like this: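 Growth inhibition is read against vehicle-treated controls after compound exposure of the mec2-1 yeast strain, which is defective in DNA damage repair or cell cycle control.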
Experiment [3] is described as follows: NCI Yeast Anticancer Drug Screen. Data for the sgs1 mgt1 strain (AID 161).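 Further: 0% = growth of cultures given vehicle only.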 Conditions: S. cerevisiae sgs1 mgt1 strain, at 50.0 µM, stronger effect = higher value. An outline of the steps: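 Growth of a repair-deficient yeast mutant was monitored after compound treatment and expressed as inhibition relative to vehicle-treated cultures.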
Experiment [4] is described as follows: NCI Yeast Anticancer Drug Screen. Data for the cln2 rad14 strain (AID 165).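 Further: 0% = growth equal to vehicle treated cultures.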 The following applies: S. cerevisiae cln2 rad14 strain, at 50.0 µM, stronger effect = higher value. An outline of the steps:
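Growth inhibition, relative to vehicle-treated controls, is the read-out. The test organism is a yeast strain with defined genetic alterations, cln2 rad14.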

Experiment [5] can be described thus: NCI Yeast Anticancer Drug Screen. Data for the bub3 strain (AID 167). The following applies: S. cerevisiae bub3 mutant strain, at 50.0 µM, stronger effect = higher value. In short, it runs like this: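 In this screen, a yeast mutant lacking normal mitotic checkpoint function is challenged with compound. Relative growth versus vehicle gives the inhibition value.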
Experiment [6] in a line: NCI Yeast Anticancer Drug Screen. Data for the mlh1 rad18 strain (AID 175). The following applies: S. cerevisiae mlh1 rad18 strain growth inhibition; at 50.0 µM; stronger effect = higher value. An outline of the steps:
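Cells of a genetically altered yeast strain, deficient in DNA damage repair, were treated with compound. Their growth was then compared with that of vehicle-treated cultures to give inhibition.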

The panel holds about 79,000 compounds, 15% with a hit somewhere; the sample as a whole holds those more often. A number with no mark means an inactive call. The source made the active and inactive calls. No stated cut-off is given here; in the data, active means growth inhibition above about 70%; inactive means the rest.

Turning to `C=CCOc1ccc(C2CCCCC2)cc1`, the growth inhibition in experiment [1] is 42%; in experiment [2] it was 16.9%; in experiment [3], 20.5%; in experiment [4] it was 11.6%; in experiment [5], -2.75%; in experiment [6], 18.3%.

For the compound `S=c1cc(-c2ccccc2)oc2ccccc12`, the growth inhibition in experiment [1] was 9.35%; in experiment [2], 10.8%; in experiment [3], -1.1%; in experiment [4], 6.85%; in experiment [5], 4.85%; in experiment [6], -2.8%.

For `ClC(Cl)(Cl)SSC(=Nc1ccccc1)SSC(Cl)(Cl)Cl`, the growth inhibition in experiment [1] is 70.8% (active); in experiment [2], 21.4%; in experiment [3], 51.6%; in experiment [4], -0.8%; in experiment [5], 64.3%; in experiment [6], 69.5%.

Regarding `Cc1nc2ccc(Br)cc2c(=O)n1-c1ccc(N=Cc2ccccc2Cl)cc1`, the growth inhibition is 49.8% in experiment [1]; 16.5% in experiment [2]; 26.6% in experiment [3]; 19.6% in experiment [4]; 2.6% in experiment [5]; 34.8% in experiment [6].

Take `CC(=O)Nc1ccccc1/C=C\c1ccccn1`: the growth inhibition in experiment [1] is -21.6%; in experiment [2], -9.85%; in experiment [3], -15.5%; in experiment [4], 1.25%; in experiment [5], -5.1%; in experiment [6], -11.7%.

Consider `O=C1c2cc3c(cc2CC12Cc1ccc4c(c1C2=O)CCCC4)CCCC3` (stereo not given), for which the growth inhibition in experiment [1] is -3.15%; in experiment [2], -4.15%; in experiment [3], -10.4%; in experiment [4], 3.6%; in experiment [5], 7.35%; in experiment [6], 9.8%.

As to `CC(C)(C)C1CCC2c3c([nH]c4ccccc34)C3C(=O)N(c4ccccc4[N+](=O)[O-])C(=O)C3C2C1` (stereo not given), the growth inhibition in experiment [1] is -16.9%; in experiment [2] it was -24.1%; in experiment [3], -18.6%; in experiment [4], 4.8%; in experiment [5] it was -15.3%; in experiment [6], -26.6%.

As to `Cc1cc(C)cc(NC(N)=S)c1`, the growth inhibition is 11.8% in experiment [1]; -0.25% in experiment [2]; 6.9% in experiment [3]; -5.3% in experiment [4]; 10.6% in experiment [5]; 11.7% in experiment [6].

`NC(CSS(=O)(=O)CC(N)C(=O)O)C(=O)O` (stereo not given): the growth inhibition was -5.85% in experiment [1]; 3.45% in experiment [2]; 6.15% in experiment [3]; -20.7% in experiment [4]; 6.4% in experiment [5]; -7.05% in experiment [6].

For `Cc1ccc(/C(O)=C/C(=O)C(=O)NC23CC4CC(CC(C4)C2)C3)cc1`, the growth inhibition in experiment [1] is 36.9%; in experiment [2] it was 15.3%; in experiment [3], 32.4%; in experiment [4], 24.9%; in experiment [5] it was 15.8%; in experiment [6] it was 23.4%.

Turning to `O=c1cccc2c3ccccc3ccn12`, the growth inhibition in experiment [1] was 22.9%; in experiment [2], 7%; in experiment [3], 15.3%; in experiment [4] it was 12.3%; in experiment [5] it was 15.3%; in experiment [6], 13.5%.

In the case of `N#C/C(c1nc2ccccc2[nH]1)=c1\s/c(=C(/N)O)c(=N)n1-c1ccccc1`, the growth inhibition in experiment [1] was -31.6%; in experiment [2] it was -26%; in experiment [3], -32.4%; in experiment [4] it was -30.1%; in experiment [5], -34.1%; in experiment [6], -47.6%.

For the compound `Cc1nc2c(=O)[nH]c(=O)[nH]c2[nH]c1=O`, the growth inhibition in experiment [1] was -20.4%; in experiment [2], -12.2%; in experiment [3], -24.6%; in experiment [4], -50.5%; in experiment [5], 2.55%; in experiment [6], -16.4%.

Regarding `CNC(=O)c1cc2nc3ccccc3c(=O)n2c2ccccc12`, the growth inhibition in experiment [1] is -46.3%; in experiment [2], -54%; in experiment [3] it was -25.1%; in experiment [4], -20.6%; in experiment [5], -7%; in experiment [6] it was -31.1%.

Consider `Cc1[nH]c(=O)[nH]c(=O)c1/C=C/C(=O)NC(CO)CSC(C)C` (stereo not given), for which the growth inhibition is -2% in experiment [1]; 27.1% in experiment [2]; -7.75% in experiment [3]; -3.9% in experiment [4]; 8.4% in experiment [5]; 9.55% in experiment [6].

Turning to `CCN(CC)CCCC(C)=O`, the growth inhibition is 9.25% in experiment [1]; 21.6% in experiment [2]; 28.2% in experiment [3]; 18.6% in experiment [4]; 13% in experiment [5]; 3.4% in experiment [6].

Turning to `O=C(CC(CC(=O)Oc1c(Br)cc(Br)cc1C(=O)O)C(=O)Oc1c(Br)cc(Br)cc1C(=O)O)Oc1c(Br)cc(Br)cc1C(=O)O`, the growth inhibition is -17.4% in experiment [1]; -23.4% in experiment [2]; -10% in experiment [3]; 8.7% in experiment [4]; -24% in experiment [5]; -5.6% in experiment [6].

In the case of `CCc1cccc(C(C)C)c1NC(=O)C(=O)C(Cc1nc2ccccc2[nH]c1=O)C(=O)OC` (stereo not given), the growth inhibition in experiment [1] is 37.8%; in experiment [2], 8.6%; in experiment [3] it was 3.85%; in experiment [4], -57.9%; in experiment [5], 2.4%; in experiment [6], 15.4%.

As to `O=Cc1ccc(OCc2cccc([N+](=O)[O-])c2)cc1`, the growth inhibition in experiment [1] was 6.6%; in experiment [2], 27.1%; in experiment [3], 26.4%; in experiment [4] it was -2.6%; in experiment [5], 31.4%; in experiment [6], 47%.

In the case of `CC1(C)C(=O)/C=C\C(=O)C(C)(C)C2=CC=C(O2)C(C)(C)C(=O)C(Br)C(Br)C(=O)C(C)(C)C2=CC=C1O2` (stereo not given), the growth inhibition is -20.4% in experiment [1]; -18.1% in experiment [2]; -68.5% in experiment [3]; 5.6% in experiment [4]; -34.9% in experiment [5]; -27.6% in experiment [6].
